Test results as given in the supplement of paper PMC11732987, “Enantioselective OTUD7B fragment discovery through chemoproteomics screening and high-throughput optimisation” (Communications Chemistry, 2025).

Experiments:
Experiment in all cases: log2 ratio of Biotin-Ahx-Ub-VS probe labelling (fragment/DMSO); higher = less target engagement (more negative = stronger competition), active = hit call of the paper (q ≤ 0.05, log2 ratio ≤ -1)
Conditions in all cases: compound concentration: 200 uM; treatment time: 3 h
USP42 = molecular target: T1, USP42 (UniProt Q9H9J4)
T1 sequence (whole entry): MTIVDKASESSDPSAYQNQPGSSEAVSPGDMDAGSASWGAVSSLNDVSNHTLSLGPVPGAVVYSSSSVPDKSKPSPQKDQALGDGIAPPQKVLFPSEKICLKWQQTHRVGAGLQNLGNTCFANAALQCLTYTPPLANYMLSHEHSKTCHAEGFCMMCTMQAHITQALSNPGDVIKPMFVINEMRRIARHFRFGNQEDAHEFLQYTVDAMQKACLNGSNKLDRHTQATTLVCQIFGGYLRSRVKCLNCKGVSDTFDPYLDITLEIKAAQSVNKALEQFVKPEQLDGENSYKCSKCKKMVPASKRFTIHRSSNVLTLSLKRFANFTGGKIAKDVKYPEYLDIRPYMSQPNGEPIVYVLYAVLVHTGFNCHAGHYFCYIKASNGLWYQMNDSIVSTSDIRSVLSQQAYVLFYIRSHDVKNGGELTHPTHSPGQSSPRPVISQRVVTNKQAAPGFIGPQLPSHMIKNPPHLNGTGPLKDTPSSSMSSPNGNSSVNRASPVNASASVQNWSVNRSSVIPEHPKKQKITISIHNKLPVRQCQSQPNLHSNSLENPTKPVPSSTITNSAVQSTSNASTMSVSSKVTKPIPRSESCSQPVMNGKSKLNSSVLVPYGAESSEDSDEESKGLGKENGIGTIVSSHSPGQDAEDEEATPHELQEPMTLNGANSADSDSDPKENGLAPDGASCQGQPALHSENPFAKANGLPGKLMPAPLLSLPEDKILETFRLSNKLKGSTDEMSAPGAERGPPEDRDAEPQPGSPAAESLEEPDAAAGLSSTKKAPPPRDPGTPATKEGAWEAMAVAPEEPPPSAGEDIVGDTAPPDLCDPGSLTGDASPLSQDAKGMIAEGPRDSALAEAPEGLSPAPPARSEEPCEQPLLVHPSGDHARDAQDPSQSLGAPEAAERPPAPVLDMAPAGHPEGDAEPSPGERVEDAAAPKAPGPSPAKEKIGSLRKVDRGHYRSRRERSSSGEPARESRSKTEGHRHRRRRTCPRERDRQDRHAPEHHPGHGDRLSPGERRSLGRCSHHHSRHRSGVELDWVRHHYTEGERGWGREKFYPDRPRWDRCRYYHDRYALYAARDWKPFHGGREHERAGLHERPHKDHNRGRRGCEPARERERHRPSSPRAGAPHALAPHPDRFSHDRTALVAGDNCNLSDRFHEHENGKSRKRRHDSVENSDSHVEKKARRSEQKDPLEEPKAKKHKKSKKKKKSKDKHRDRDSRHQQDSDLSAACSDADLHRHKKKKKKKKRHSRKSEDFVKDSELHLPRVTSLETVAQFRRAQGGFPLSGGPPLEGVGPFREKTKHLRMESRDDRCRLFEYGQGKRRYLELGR
Method in brief: (§1)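 Each value is an average log2 ratio of fragment to vehicle, tested by unpaired t-test. The underlying Spectronaut label-free quantities were global-median-normalised, and only proteins with ≥2 unique peptides were included. Triplicate HEK293T lysate samples (495 µg) were exposed to fragment at 200 µM or vehicle for 3 h, then to Biotin-Ahx-Ub-VS at 0.5 µM final for 1 h, before NeutrAvidin enrichment of labelled DUBs, LysC and trypsin digestion, and diaPASEF LC-MS/MS.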

USP46 = USP46 (UniProt P62068)
Sequence of USP46 (P62068 whole entry): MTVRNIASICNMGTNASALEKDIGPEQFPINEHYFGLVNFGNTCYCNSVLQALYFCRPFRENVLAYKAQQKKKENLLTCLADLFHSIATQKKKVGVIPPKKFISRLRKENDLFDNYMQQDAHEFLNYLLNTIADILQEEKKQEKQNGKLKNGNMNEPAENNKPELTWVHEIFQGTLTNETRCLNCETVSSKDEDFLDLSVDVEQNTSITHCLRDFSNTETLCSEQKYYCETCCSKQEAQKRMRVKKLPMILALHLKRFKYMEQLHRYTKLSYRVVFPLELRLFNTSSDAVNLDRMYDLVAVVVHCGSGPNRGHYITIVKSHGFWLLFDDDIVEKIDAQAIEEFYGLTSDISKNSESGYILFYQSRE
Method in brief: as §1

USP47 = molecular target: T2, USP47 (UniProt Q96K76)
T2 sequence (whole entry): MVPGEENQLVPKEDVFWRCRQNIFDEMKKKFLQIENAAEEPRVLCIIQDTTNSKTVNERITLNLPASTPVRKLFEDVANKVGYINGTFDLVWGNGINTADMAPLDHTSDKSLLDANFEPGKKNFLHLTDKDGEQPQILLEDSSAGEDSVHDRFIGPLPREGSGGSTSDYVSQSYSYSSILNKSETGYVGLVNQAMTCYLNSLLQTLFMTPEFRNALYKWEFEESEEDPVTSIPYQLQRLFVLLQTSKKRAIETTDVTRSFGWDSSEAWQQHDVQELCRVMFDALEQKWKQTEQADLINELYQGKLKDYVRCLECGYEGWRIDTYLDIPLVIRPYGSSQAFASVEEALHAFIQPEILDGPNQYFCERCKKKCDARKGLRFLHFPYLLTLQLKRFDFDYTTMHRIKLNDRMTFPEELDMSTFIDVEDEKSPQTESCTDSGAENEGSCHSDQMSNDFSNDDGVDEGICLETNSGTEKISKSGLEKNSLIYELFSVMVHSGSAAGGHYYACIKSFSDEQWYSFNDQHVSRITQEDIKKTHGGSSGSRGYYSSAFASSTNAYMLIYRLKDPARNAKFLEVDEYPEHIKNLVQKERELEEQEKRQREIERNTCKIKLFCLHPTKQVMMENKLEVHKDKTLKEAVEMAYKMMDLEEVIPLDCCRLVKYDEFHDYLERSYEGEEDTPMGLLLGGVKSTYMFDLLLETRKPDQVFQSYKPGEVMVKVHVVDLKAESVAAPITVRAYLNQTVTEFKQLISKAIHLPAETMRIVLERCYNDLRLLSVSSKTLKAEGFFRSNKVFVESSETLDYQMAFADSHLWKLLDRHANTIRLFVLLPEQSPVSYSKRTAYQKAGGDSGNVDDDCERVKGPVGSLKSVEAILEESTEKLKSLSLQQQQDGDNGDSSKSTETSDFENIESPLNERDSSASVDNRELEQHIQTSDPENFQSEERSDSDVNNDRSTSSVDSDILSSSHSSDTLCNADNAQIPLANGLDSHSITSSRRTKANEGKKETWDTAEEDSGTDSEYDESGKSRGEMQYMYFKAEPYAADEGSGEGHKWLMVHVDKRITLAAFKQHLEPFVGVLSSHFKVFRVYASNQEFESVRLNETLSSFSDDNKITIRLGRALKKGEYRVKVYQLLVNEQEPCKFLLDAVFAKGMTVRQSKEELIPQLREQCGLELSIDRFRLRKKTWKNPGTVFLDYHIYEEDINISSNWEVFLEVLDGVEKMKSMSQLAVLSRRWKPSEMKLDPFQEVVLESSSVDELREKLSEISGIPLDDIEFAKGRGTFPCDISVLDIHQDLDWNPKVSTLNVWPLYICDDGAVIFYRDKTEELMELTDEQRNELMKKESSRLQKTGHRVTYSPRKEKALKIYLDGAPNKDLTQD
Method in brief: as §1

USP48 = molecular target: T3, USP48 (UniProt Q86UV5)
T3 sequence (whole entry): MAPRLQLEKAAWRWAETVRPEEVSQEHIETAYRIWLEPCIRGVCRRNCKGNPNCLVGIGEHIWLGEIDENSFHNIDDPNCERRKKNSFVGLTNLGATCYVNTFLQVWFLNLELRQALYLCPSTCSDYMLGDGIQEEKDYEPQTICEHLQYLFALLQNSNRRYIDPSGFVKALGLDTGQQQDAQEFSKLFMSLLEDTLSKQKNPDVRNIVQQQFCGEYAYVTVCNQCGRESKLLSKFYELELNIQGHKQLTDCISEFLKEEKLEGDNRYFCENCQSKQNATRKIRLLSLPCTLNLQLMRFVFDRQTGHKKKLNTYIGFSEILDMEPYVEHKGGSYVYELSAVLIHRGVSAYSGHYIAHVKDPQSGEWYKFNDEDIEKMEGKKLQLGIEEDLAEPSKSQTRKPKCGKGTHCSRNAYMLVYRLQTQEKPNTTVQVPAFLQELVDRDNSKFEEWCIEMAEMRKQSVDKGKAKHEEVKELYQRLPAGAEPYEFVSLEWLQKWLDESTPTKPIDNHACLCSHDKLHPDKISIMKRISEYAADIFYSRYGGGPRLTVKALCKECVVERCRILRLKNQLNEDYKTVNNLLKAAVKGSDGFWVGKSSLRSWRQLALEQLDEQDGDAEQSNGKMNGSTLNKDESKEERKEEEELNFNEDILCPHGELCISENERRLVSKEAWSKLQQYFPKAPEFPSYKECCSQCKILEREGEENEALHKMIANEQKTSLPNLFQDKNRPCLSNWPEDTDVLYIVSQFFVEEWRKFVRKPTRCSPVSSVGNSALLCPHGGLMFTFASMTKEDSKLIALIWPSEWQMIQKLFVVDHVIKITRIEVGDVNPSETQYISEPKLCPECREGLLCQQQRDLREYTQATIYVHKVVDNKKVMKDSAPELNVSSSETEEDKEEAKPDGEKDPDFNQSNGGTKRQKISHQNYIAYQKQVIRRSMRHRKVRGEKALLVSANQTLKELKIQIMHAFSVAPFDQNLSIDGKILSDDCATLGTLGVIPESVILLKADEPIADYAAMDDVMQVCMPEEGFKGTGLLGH
Method in brief: as §1

USP5 = molecular target: T4, USP5 (UniProt P45974)
T4 sequence (whole entry): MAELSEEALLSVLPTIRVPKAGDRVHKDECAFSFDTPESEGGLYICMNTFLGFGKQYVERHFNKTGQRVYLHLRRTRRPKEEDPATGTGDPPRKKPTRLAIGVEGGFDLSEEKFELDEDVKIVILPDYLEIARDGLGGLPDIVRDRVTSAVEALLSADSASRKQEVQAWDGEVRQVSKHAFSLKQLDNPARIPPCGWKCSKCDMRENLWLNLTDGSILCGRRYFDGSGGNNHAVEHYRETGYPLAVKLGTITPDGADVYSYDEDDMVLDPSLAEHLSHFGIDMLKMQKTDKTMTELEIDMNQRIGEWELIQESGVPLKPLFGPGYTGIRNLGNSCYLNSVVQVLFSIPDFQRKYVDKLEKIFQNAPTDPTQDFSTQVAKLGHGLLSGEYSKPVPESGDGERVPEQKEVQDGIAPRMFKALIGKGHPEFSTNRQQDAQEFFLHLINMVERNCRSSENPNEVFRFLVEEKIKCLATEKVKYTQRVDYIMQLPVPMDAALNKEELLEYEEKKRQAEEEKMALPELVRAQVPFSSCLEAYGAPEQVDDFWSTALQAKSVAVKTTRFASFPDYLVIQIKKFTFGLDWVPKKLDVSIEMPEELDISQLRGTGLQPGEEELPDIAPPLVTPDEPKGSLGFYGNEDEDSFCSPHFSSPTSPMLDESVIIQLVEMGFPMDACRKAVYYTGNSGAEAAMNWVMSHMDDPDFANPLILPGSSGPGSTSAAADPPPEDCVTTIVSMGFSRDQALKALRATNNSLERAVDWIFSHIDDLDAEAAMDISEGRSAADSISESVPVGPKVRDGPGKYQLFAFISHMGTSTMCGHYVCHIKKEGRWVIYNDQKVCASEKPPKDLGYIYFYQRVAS
Method in brief: as §1

USP54 = USP54 (UniProt Q70EL1)
Sequence of USP54 (Q70EL1 whole entry): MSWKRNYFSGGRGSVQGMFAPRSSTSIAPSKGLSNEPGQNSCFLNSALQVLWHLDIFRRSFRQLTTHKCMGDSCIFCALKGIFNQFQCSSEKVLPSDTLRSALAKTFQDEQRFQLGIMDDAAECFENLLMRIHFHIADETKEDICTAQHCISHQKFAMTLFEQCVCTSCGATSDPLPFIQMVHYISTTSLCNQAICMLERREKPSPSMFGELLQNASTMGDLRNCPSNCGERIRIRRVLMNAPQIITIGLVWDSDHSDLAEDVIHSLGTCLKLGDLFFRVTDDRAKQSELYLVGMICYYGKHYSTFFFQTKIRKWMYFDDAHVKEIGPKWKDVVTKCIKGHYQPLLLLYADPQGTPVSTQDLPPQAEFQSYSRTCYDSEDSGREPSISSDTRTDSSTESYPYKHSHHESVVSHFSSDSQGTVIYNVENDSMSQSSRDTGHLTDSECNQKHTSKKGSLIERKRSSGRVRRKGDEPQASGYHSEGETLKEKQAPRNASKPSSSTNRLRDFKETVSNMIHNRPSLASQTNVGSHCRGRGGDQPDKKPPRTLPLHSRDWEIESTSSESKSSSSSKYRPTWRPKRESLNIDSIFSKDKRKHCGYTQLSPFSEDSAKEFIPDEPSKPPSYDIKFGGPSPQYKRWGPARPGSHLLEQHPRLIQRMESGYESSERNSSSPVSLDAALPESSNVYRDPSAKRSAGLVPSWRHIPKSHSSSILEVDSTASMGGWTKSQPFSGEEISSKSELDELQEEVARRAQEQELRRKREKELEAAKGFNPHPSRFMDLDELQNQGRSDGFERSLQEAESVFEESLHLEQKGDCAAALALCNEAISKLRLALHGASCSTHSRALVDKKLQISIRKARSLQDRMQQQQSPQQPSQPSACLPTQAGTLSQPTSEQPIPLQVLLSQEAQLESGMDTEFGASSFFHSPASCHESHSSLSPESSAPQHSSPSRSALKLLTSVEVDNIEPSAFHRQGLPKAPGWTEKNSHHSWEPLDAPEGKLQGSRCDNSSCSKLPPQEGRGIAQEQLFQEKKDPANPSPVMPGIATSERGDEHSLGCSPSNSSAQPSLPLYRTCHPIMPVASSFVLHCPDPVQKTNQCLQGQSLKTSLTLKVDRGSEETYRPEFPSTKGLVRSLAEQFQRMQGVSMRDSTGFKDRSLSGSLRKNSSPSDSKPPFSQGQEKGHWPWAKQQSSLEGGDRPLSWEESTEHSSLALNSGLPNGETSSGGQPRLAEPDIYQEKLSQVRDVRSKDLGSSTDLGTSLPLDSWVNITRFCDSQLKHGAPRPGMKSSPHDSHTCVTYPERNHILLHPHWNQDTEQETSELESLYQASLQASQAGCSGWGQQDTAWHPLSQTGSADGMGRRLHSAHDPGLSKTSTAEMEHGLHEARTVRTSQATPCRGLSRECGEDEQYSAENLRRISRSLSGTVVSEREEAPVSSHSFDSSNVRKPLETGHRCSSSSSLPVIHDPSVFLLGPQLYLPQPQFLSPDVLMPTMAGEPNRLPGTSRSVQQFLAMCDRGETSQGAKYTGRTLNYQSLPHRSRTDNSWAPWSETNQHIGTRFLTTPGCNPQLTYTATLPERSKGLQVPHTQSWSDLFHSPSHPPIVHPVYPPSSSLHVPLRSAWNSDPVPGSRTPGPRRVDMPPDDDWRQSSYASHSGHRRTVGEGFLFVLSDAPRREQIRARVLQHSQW
Method in brief: as §1

USP7 = USP7 (UniProt Q93009)
Sequence of USP7 (Q93009 whole entry, looked up): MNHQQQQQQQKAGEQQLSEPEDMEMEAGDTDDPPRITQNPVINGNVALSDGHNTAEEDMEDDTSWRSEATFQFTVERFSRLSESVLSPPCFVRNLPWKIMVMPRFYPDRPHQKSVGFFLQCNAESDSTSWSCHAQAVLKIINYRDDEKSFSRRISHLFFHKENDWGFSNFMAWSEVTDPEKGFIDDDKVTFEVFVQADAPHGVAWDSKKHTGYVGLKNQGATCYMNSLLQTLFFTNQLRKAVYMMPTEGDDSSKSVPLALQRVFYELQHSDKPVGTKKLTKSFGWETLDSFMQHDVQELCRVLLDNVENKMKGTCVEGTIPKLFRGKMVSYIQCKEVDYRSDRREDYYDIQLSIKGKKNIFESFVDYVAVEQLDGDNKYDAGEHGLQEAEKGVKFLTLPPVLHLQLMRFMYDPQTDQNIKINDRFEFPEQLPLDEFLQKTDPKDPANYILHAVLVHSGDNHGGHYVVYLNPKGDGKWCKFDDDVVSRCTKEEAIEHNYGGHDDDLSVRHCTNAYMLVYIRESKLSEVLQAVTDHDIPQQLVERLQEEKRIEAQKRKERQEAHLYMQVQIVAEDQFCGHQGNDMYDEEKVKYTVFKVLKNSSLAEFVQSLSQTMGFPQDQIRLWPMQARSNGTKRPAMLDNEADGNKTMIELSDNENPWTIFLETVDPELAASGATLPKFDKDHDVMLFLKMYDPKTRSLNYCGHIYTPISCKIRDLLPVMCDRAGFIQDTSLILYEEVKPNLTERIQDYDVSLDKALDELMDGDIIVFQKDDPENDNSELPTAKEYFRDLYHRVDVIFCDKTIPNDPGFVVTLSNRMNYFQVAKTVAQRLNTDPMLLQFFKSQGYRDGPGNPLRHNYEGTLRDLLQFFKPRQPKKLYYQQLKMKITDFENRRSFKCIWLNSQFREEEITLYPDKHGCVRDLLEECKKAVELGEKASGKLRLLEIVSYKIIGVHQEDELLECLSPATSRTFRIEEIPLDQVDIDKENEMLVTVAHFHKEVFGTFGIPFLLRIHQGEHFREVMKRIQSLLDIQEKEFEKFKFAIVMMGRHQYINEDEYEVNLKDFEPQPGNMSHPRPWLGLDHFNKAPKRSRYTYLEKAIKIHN
Method in brief: as §1

USP8 = molecular target: T5, USP8 (UniProt P40818)
T5 sequence (whole entry): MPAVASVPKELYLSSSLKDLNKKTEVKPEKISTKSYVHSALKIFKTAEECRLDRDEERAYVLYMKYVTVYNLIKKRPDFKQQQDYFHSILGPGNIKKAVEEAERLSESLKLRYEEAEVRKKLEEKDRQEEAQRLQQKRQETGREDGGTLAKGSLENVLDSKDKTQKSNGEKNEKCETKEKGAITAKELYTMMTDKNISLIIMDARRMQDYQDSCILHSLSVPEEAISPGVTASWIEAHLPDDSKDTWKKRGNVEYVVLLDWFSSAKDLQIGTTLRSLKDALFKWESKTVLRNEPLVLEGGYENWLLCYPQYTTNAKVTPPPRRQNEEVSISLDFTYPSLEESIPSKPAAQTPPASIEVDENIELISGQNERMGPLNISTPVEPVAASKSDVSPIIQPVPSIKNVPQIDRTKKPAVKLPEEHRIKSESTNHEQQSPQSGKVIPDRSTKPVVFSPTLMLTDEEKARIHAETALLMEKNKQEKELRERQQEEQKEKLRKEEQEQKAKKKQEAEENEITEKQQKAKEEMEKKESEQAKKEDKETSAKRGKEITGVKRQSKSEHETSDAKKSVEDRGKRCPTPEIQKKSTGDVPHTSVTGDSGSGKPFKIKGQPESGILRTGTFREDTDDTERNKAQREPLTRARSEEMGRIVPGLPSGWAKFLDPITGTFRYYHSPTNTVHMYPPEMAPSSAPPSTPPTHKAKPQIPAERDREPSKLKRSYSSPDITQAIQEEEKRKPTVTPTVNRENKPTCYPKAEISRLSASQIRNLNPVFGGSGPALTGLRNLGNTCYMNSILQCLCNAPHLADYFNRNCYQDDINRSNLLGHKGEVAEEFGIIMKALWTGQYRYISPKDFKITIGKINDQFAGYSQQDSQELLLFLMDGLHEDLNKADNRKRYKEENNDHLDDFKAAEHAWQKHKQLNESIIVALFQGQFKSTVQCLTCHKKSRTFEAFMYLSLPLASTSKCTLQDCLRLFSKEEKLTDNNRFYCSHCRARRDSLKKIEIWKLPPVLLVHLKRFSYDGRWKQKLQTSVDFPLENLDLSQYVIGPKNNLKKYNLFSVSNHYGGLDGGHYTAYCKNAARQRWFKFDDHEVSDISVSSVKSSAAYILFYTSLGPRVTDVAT
Method in brief: as §1

USP9X = USP9X (UniProt Q93008)
Method in brief: as §1

UniProt O00487 = molecular target: UniProt O00487
Sequence of UniProt O00487 (O00487 whole entry): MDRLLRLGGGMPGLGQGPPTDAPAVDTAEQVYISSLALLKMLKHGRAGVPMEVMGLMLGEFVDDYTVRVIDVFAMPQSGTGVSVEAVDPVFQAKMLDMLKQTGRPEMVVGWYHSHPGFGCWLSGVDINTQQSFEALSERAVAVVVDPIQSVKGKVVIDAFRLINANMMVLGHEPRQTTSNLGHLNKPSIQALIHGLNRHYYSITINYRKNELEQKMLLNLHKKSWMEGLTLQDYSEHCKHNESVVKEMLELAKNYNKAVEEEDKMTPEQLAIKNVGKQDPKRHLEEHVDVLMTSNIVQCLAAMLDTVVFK
Method in brief: as §1

Measured: log2 ratio of Biotin-Ahx-Ub-VS probe labelling

Cc1c(C#N)c(NC(=O)CCl)n(Cc2ccco2)c1C
inactive: USP42 0.0887 | USP46 -0.16 | USP47 -0.217 | USP48 -0.398 | USP5 -0.329 | USP54 -0.38 | USP7 -0.563 | USP8 -0.000142 | USP9X -0.241 | UniProt O00487 -0.177
